Measured values taken from the supplement of paper PMC6089552.
Among all 3,200 compounds or so, about 300 (9.4%) showed activity. The list comes from a sample in which actives are over-represented; it also holds similar structures and randomly drawn compounds.

Tested on: A673/TR/shEF
Assay: cell viability (LOESS-normalised, relative to median of negative controls) (log2 ratio); higher = more viable cells (less compound effect), active = hit call of the paper (over 3 MAD below the median)
Conditions: treatment time: 72 h
Method in brief: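 A673/TR/shEF Ewing sarcoma cells were plated at 1,500 per well in 384-well plates and cultured with or without doxycycline, added 24 h before compounds, to induce EWS-FLI1 shRNA knockdown. Library compounds at two or more concentrations, alongside DMSO controls, were applied for three days. Cell viability was measured by CellTiter-Glo luminescence on an Envision reader. Readings were LOESS-corrected per plate, divided by the median of negative controls and log2-transformed, and hits were wells lying at least three median absolute deviations from the median of all screened wells.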

[1] = 0.25 µM, library screen: screen1, EWS-FLI1 expression: high (no doxycycline)
[2] = 0.25 µM, library screen: screen1, EWS-FLI1 expression: low (doxycycline-induced shRNA knockdown)
[3] = 2.5 µM, library screen: screen1, EWS-FLI1 expression: high (no doxycycline)
[4] = 2.5 µM, library screen: screen1, EWS-FLI1 expression: low (doxycycline-induced shRNA knockdown)
[5] = 0.25 µM, library screen: screen2, EWS-FLI1 expression: high (no doxycycline)
[6] = 0.25 µM, library screen: screen2, EWS-FLI1 expression: low (doxycycline-induced shRNA knockdown)
[7] = 2.5 µM, library screen: screen2, EWS-FLI1 expression: high (no doxycycline)
[8] = 2.5 µM, library screen: screen2, EWS-FLI1 expression: low (doxycycline-induced shRNA knockdown)
[9] = 0.025 µM, library screen: screen2, EWS-FLI1 expression: high (no doxycycline)
[10] = 0.025 µM, library screen: screen2, EWS-FLI1 expression: low (doxycycline-induced shRNA knockdown)
[11] = 25 µM, library screen: screen2, EWS-FLI1 expression: high (no doxycycline)
[12] = 25 µM, library screen: screen2, EWS-FLI1 expression: low (doxycycline-induced shRNA knockdown)

Measured: cell viability (log2)

NCCC(O)C(=O)NC1CC(N)C(OC2OC(CN)C(O)C(O)C2N)C(OC2OC(CO)C(O)C2O)C1O (stereo not given)
inactive: [1] 0.0254 | [2] -0.0377 | [3] 0.12 | [4] -0.0236

CCN1C[C@]2(C)CC[C@H](O)[C@]34C1[C@H](C[C@H]23)[C@@]1(O)C[C@H](OC)[C@H]2C[C@@H]4[C@@H]1[C@H]2O
inactive: [5] 0.0509 | [6] 0.0197 | [7] 0.0295 | [8] 0.0503

COC(=O)COc1ccc(Cl)cc1Cl
inactive: [1] 0.022 | [2] -0.0423 | [3] 0.11 | [4] 0.0409

COc1cccc(CN2CCN(Cc3cccc(F)c3)CC2)c1
inactive: [1] 0.0335 | [2] 0.131 | [3] 0.0329 | [4] 0.0279

C[C@@H]1CC[C@@]2(NC1)O[C@H]1C[C@H]3[C@@H]4CC=C5C[C@@H](O)CC[C@]5(C)[C@H]4CC[C@]3(C)[C@H]1[C@@H]2C
inactive: [9] 0.0804 | [10] 0.071 | [1] 0.101 | [2] 0.14 | [5] 0.194 | [6] 0.0802 | [3] 0.13 | [4] 0.0856 | [7] 0.106 | [8] 0.133 | [11] 0.0875 | [12] 0.0211

CC(O)C(C)OC(=O)[C@@H]1C[C@@H]2c3cccc4c3c(cn4C(C)C)C[C@H]2N(C)C1 (stereo not given in full)
inactive: [5] 0.174 | [6] 0.171 | [7] 0.12 | [8] 0.112

NCCc1cccc(O)c1
inactive: [1] 0.0584 | [2] 0.0834 | [3] 0.0622 | [4] 0.0348

CN1CC[C@@]2(C)c3cc(O)ccc3N(C)C12 (stereo not given in full)
inactive: [5] 0.117 | [6] 0.0622 | [7] 0.072 | [8] 0.0674

CNNC
inactive: [9] 0.186 | [10] 0.0401 | [1] 0.136 | [2] 0.152 | [5] 0.206 | [6] 0.035 | [3] 0.115 | [4] 0.131 | [7] 0.112 | [8] 0.0817 | [11] 0.239 | [12] 0.143

Nc1ncnc2c1ncn2[C@@H]1O[C@H](COP(=O)(O)CP(=O)(O)OP(=O)([O-])[O-])[C@H](O)C1O.[Li+].[Li+] (stereo not given in full)
inactive: [5] 0.132 | [6] 0.0925 | [7] 0.106 | [8] 0.143

N[C@@H](Cn1ccc(=O)[nH]c1=O)C(=O)O
inactive: [5] 0.256 | [6] -0.00427 | [7] 0.176 | [8] 0.041
